Screening data from PubChem BioAssay.
The list is not random: actives were taken first. Their share in the collection is about 3.1%.
Autofluor counter – counter-screen for toxin protease inhibitors: compound fluorescence | AID 624483 | compound autofluorescence counterscreen, microsphere flow cytometry; hits give high values | fluorescence intensity (no concentration beside the values) | 360,000 tested, 3.1% active; in the data active = fluorescence intensity above about 16000; inconclusive = no clear call, values can overlap the other calls
BoNT-A LC inh2 – BoNT A light chain protease inhibition; inhibition, % at 10 µM; 360,000 tested, 0.17% active; multiplex microsphere protease substrate cleavage, flow cytometry; also: plate controls were buffer without enzyme for full effect and enzyme alone for no effect
PriA SSB inh – K. pneumoniae PriA-SSBct interaction inhibition; AlphaScreen SSBct-PriA binding, biotinylated peptide; inhibition, % at 33 µM; 430,000 tested, 0.6% active; AID 1272365; in the data active = inhibition mostly above about 37%, no sharp cut-off; inactive = mostly below about 20%;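 also: plate controls were negative control peptide for no effect and reference peptide for full effect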
BoNT F protease – BoNT F light chain protease inhibition. Multiplex microsphere protease cleavage assay, flow cytometry. inhibition, % at 10 µM. 360,000 tested, 0.22% active. AID 588497; in the data active = inhibition above about 35%, passing the limit was not always enough; inconclusive = no clear call, values can overlap the other calls; also: plate controls were buffer without enzyme for full effect and enzyme alone for no effect
Anthrax LF inh2 – inhibitors of Bacillus anthracis lethal factor protease | 360,000 tested, 0.12% active | multiplex microsphere protease cleavage assay, LF | inhibition, % at 10 µM | P15917; also: plate controls were buffer without enzyme for full effect and enzyme alone for no effect
Target sequence (P15917 whole entry, looked up): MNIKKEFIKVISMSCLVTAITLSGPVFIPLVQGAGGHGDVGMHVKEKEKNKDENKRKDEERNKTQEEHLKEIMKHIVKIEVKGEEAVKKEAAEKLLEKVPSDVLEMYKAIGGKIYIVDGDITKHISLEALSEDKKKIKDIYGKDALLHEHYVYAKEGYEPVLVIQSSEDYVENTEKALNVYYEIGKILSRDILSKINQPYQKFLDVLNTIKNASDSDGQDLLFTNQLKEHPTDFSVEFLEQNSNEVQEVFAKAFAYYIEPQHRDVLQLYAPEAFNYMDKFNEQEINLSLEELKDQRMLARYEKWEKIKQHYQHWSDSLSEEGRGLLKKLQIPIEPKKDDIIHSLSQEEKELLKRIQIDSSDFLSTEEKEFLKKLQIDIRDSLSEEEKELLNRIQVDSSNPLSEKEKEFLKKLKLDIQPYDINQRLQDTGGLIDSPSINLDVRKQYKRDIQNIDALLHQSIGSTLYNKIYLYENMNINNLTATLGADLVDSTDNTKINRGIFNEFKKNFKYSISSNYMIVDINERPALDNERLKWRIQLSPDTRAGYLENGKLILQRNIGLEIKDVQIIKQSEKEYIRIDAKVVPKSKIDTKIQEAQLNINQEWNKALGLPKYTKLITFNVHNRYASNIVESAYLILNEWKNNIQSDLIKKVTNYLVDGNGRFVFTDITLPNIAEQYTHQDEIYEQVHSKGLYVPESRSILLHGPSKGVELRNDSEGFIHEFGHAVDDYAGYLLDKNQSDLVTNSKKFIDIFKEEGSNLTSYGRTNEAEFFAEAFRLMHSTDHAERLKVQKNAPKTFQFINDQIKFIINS
* = called active by the depositor; ? = inconclusive; . = no result shown; ! = not confirmed by another sample. Rule as the data show it, unless noted: active = inhibition above about 30%; inconclusive = no clear call, values can overlap the other calls; inactive = below that.

SMILES | Autofluor counter | BoNT-A LC inh2 | PriA SSB inh | BoNT F protease | Anthrax LF inh2
Cc1ccccc1NC(=O)CSc1nc(N2CCCCC2)nc(N2CCCCC2)n1 | 22832* | ? | -10.9 | -3.9 | -3.4
CC1=NNC(=O)C1CCC(=O)N/N=C\c1ccccc1[N+](=O)[O-] (configuration not stated) | 22394* | ? | . | 0.1 | -0.8
C/C(=N/NS(=O)(=O)c1cccc([N+](=O)[O-])c1)c1c[nH]c2ccccc12 | 5620 | 0.1 | . | 0.8 | -3.6
CC1C(=O)NCCN1C(=O)c1ccc(Cl)s1 (configuration not stated) | . | . | -11.0 | . | .
Cc1cc(OC2CCN(C(=O)Cc3cccs3)CC2)cc(=O)n1C | . | . | -7.0 | . | .
COc1ccc(N(C)S(=O)(=O)c2c(C)[nH]c(=O)[nH]c2=O)cc1 | 4122 | 0.2 | -2.2 | 10.0 | 4.8
CCSc1nc2sc3c(c2c(=O)n1-c1ccccc1)CCN(C(C)C)C3 | 6785 | 56.6* | -3.8 | 46.5* | 3.8
CC(C)(C)c1csc(Nc2nc3cc4c(cc3s2)OCO4)n1 | . | . | 21.0 | . | .
CCN1C(=O)/C(=C\N(C)C)c2ccccc21 | 7006 | -1.8 | -4.1 | -12.6 | -9.1
O=C(NC[C@@H](c1cccs1)N1CCc2ccccc21)c1ccccc1Br | . | . | 19.0 | . | .
O=C(NCC[C@H](O)c1cccs1)NC1CCCCC1 | . | . | -15.0 | . | .
Cc1cccc(Nc2nc(N3CCCC3)nc(N3CCCC3)n2)c1 | 22488* | 1.4 | -11.2 | -0.4 | -1.5
NC(=NOC(=O)c1ccc2c(c1)OCO2)c1ccncc1 | . | . | -7.9 | . | .
Cc1ccccc1-n1nc2c(c1NC(=O)c1c(-c3ccccc3Cl)noc1C)CS(=O)(=O)C2 | 16862* | -2.5 | 4.8 | -7.0 | -9.8
O=C1c2cccnc2-c2ncccc21 | 3585 | -0.4 | 37.0*! | 2.5 | -3.1
Cc1cc(CCNC(=O)COc2ccccc2F)on1 | . | . | -3.0 | . | .
Cc1nc(N2CCOCC2)[nH]c(=O)c1CCC(C)C | 16493* | 0.3 | -13.6 | 2.6 | -1.3
O=[N+]([O-])c1ccc(N2CCCCCC2)c2nonc12 | 14674 | 53.1* | -12.8 | 115.4* | 25.7
O=C1C(=O)c2cccnc2-c2ncccc21 | 5831 | -0.9 | . | -7.0 | 0.1
O=C1CCc2ccc(OCc3cccc(C(F)(F)F)c3)cc21 | . | . | -67.0 | . | .
CCOC(=O)c1nn(-c2ccc(C)cc2)c(=O)cc1OCC(=O)Nc1cccc(C)c1 | 4308 | 10.0 | -15.8 | 42.7* | -0.2
CCCCC(=O)NN=Cc1cc([N+](=O)[O-])ccc1N1CCOCC1 | . | . | -4.0 | . | .
CCCCC(=O)Nc1ccc(NC(=O)c2ccc3c(c2)OCO3)cc1OC | 22707* | 1.6 | -1.2 | 2.5 | -4.4
CC1(C)CC(N2CCCCC2)=CC(=[N+]2CCCCC2)C1 | 27656* | -1.7 | -6.8 | 0.0 | 5.6
CC(=O)C(N=Nc1ccccc1)(Sc1nnc(-c2ccccc2)n1-c1ccccc1)C(=O)Nc1ccccc1 (configuration not stated) | 19172* | 2.6 | -16.4 | 4.0 | -2.8
SMILES | Autofluor counter | BoNT-A LC inh2 | PriA SSB inh | BoNT F protease | Anthrax LF inh2
O=C(N/N=C\c1ccccn1)c1cc(-c2c[nH]c3ccccc23)n[nH]1 | . | . | -8.0 | . | .
Cc1ccc2cccc(OCc3ccc(F)cc3)c2n1 | 3466 | 1.1 | -20.1 | 4.8 | -6.4
CCOc1ccc(NC(=O)Cn2sc3nc(C)cc(C)c3c2=O)cc1 | ? | -1.4 | -4.7 | -13.6 | -4.4
O=c1[nH]c(-c2ccc(O)cc2)nc2scc(-c3cccs3)c12 | 5273 | -1.1 | -10.8 | -2.8 | -1.9
Cc1cccc2sc(NC(=O)CSCc3ccccc3)nc12 | 23019* | ? | -13.3 | 1.4 | -1.0
COc1ccc(/C(O)=C(\C#N)c2nc3ccccc3n2C)cc1OC | 21521* | ? | . | 5.3 | 1.7
CC(C)c1nc2sc3c(NCc4ccco4)ncnc3c2c2c1COC(C)(C)C2 | 2940 | -0.5 | . | 0.0 | -3.8
CCCCCn1c(CN2CCN(c3cccc(Cl)c3)CC2)nc2c1c(=O)n(C)c(=O)n2C | 8145 | 0.4 | -12.7 | 1.6 | 0.3
Cn1c(=O)oc2cc(S(=O)(=O)NCCC(=O)NC3CCCc4ccccc43)ccc21 (configuration not stated) | 20326* | -1.0 | -0.8 | -1.6 | -2.8
CC(C)(C)c1csc(NC(=O)CSc2nc3ccccc3c(=O)[nH]2)n1 | 19081* | ? | -3.8 | 4.1 | -1.2
Cc1cc(Cl)ccc1OC(C)c1nnc(N)s1 (configuration not stated) | 16493* | -0.8 | 8.3 | -1.2 | -2.3
N#Cc1ccsc1NC(=O)c1cc(Cl)cc(Cl)c1 | . | . | -11.0 | . | .
COc1cc(O)c(C(CCN2CCCC2)c2ccc3c(c2)OCO3)c(OC)c1 (configuration not stated) | 4112 | 0.1 | -24.5 | -1.3 | 4.8
O=S(=O)(Nc1ccn2nccc2c1)c1cccc(C(F)(F)F)c1 | . | . | -5.0 | . | .
COc1ccc(CCNC(=O)c2ccc(=O)n(C)n2)cc1 | . | . | 0.0 | . | .
COc1ccc(OC)c(-c2cc(C(=O)NCc3ccco3)no2)c1 | 8033 | -0.5 | -4.4 | -0.6 | -5.5
CCOC(=O)c1c(-c2ccccc2Cl)cn2ccccc12 | 21999* | 1.5 | -1.7 | 2.9 | -7.5
O=C(Nc1ccc(CN2CCOCC2)cc1)c1ccc(Br)cc1 | 4012 | -1.7 | 9.3 | 8.9 | 1.1
O=C(CCCn1c(=O)c2sccc2n(CC(=O)NCc2ccco2)c1=O)NCc1ccco1 | 20462* | ? | -1.9 | 2.7 | 1.6
C/C(=N\NC(=S)NCc1ccccc1)c1ccco1 | 2739 | -0.1 | . | 6.4 | 6.0
COc1ccc(-c2ccc(=O)n(Cc3nc(-c4cccc(C(F)(F)F)c4)no3)n2)cc1OC | . | . | -16.0 | . | .
CC1=NN(C(=O)Cc2ccccc2)C(O)(c2cccnc2)C1 (configuration not stated) | 21683* | ? | -9.3 | -2.4 | -0.6
C=CCn1c(SCCOc2ccc(OC)cc2)nnc1C(CO)NC(=O)c1ccc(OC)cc1 (configuration not stated) | 16235* | 17.3 | -5.7 | 24.2 | -12.2
O=C(CSc1ncccn1)Nc1ccccc1 | 20507* | ? | -15.0 | 2.0 | 2.8
O=C(NCC(F)(F)F)Nc1ccccn1 | 19809* | ? | -6.0 | -0.4 | -2.0
SMILES | Autofluor counter | BoNT-A LC inh2 | PriA SSB inh | BoNT F protease | Anthrax LF inh2
O=[N+]([O-])c1ccc(N2CCOCC2)c2ncccc12 | . | . | 57.3 | . | .
COC(=O)c1cc([N+](=O)[O-])c(-n2cncn2)c([N+](=O)[O-])c1 | 2583 | 1.1 | -9.0 | 25.4 | -3.6
CCN1CCN(C(=O)c2ccc(CS(=O)(=O)Cc3ccccc3F)o2)CC1 | 25125* | -2.9 | -0.9 | -3.9 | -0.8
COC(=O)c1ccccc1NC(=O)c1cc(-c2cc(Cl)cc(Cl)c2)oc1C | . | . | -4.0 | . | .
Cc1c(NC(C)c2ccccc2O)c(=O)n(-c2ccccc2)n1C (configuration not stated) | 24008* | -0.8 | -18.1 | -1.3 | -1.8
COc1ccccc1NC(=O)c1nnn(Cc2ccccc2)c1NC(=O)C(F)(F)F | 8810 | 2.1 | -6.3 | 5.5 | -5.5
CCNS(=O)(=O)c1ccc2c(c1)n(C)c(=O)n2C | 22262* | 3.6 | -2.5 | 2.3 | 1.1
Cc1oc(-c2ccc(Cl)cc2)cc1-c1nn2c(-c3ccoc3C)nnc2s1 | 23295* | -2.3 | 2.2 | 2.6 | -5.4
Clc1ccc(OCc2nnc(-c3ccccc3Br)o2)cc1 | 16365* | 0.2 | -32.6 | -0.5 | -6.2
